Compound activity: PubChem BioAssay, National Center for Advancing Translational Sciences (NCATS)
Most compounds without a hit are left out; they make up all but 3% or so of the library.
PLK1 PBD block – qHTS for Inhibitors of PLK1-PDB (polo-like kinase 1 - polo-box domain): Primary Screen; Serine/threonine-protein kinase PLK1 (Homo sapiens), P53350; 360,000 compounds, 2.8% hits; Plk1 PBD binding of FITC phosphopeptide, fluorescence polarization; Potency, µM, for the others: max response, negative = inhibition, usual class: inhibitors; note: series mostly up to about 57 µM; nearly all actives have a fitted effect of over 65% in size
12-LOX inh – Primary qHTS assay for inhibitors of human arachidonate 12S-lipoxygenase (ALOX12): Round 2 | 580,000 compounds, 1.1% hits | Potency, µM (top dose mostly 108 µM), for inactives: at the top dose activity change, negative = inhibition, most hits filed as inhibitors | Polyunsaturated fatty acid lipoxygenase ALOX12 (Homo sapiens), P18054 | purified 12hLO, xylenol orange hydroperoxide absorbance
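Hydroperoxide product was detected by ferrous iron/xylenol orange as the 573 to 405 nm absorbance ratio. Arachidonic acid at 40 uM (final) was turned over for 30 min at room temperature by 150 nM human 12hLO, pH 7.0 Hepes buffer, after 15 min compound preincubation.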
GCN5L2 inh – qHTS Assay for Inhibitors of GCN5L2. 390,000 compounds, 0.21% hits. GCN5L2 HAT assay, ThioGlo1 CoA-SH fluorescence. Potency, µM (highest dose often 58.9 µM), for inactives: at the highest dose activity change, negative = inhibition, usual class: inhibitors
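Preincubate 20nM GCN5L2 with compound 15 min, RT → add 50uM ThioGlo1 + 75uM H3(1-25) + 70uM acetyl-CoA → read fluorescence 0 and 20 min. Primary qHTS; fluorescent artifacts likely.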
VDR inhibitor – Inhibitors of the vitamin D receptor (VDR): qHTS; VDR-SRC2-3 peptide fluorescence polarization, 2 h; Potency, µM, for the others: max response, negative = inhibition, actives largely listed as inhibitors; 400,000 compounds, 0.93% hits; AID 504847, 2011
Target sequence (P11473 whole entry, looked up): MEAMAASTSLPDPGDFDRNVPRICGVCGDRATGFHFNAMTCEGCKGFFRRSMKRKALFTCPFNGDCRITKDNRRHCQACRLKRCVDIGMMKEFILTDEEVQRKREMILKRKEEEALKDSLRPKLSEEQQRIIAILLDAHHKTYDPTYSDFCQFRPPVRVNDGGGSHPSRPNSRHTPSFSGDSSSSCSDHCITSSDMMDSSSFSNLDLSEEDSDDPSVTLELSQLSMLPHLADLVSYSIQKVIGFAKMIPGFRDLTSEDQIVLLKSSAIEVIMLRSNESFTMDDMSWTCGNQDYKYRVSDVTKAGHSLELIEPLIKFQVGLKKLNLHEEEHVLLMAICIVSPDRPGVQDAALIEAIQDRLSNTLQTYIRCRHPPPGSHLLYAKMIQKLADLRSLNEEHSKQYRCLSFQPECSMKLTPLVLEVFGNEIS
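VDR–SRC2-3 interaction, FP format. Cmpds 23 nl via pintool, brief spin, 2 h ambient incubation.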
* hit, by the source's call; i = inactive; ? = inconclusive; . = no result shown; ! = a repeat was not active; [ ] = remark or other dose. Calls come from the whole dose curve; as a rule, active = well fitted curve in the direction sought with a large enough effect; inconclusive = small, poorly fitted or top-dose-only effect, or another doubt; inactive = no such curve, though single readings can be large; an effect the other way counts as inactive or inconclusive. % is set by controls: 0 for no effect and ±100 for the full control effect; potency is the fitted concentration of half-maximal effect.

SMILES | PLK1 PBD block | 12-LOX inh | GCN5L2 inh | VDR inhibitor
COc1ccc(Cl)cc1NC(=O)[C@H]1C[C@H](CCC(N)=O)N[C@]12C(=O)Nc1c(C)cc(Cl)cc12 | . | -19% | . | .
COC(=O)c1nc(NC(=O)c2cccc(Br)c2)n[nH]1 | . | -16% | . | .
Cn1c(-c2sccc2OCc2ccc(Cl)cc2Cl)n[nH]c1=S | 27µM* | 28µM* | -14% | 2%
N#Cc1ccccc1OCc1cccc2ccccc12 | . | -15% | . | .
CC(C)C(Sc1nnc(-c2ccccc2)o1)C(=O)NCc1cccnc1 (stereo unspecified) | . | -25% | . | .
N#Cc1nc(-c2cccs2)oc1N1CCN(C(=O)c2cccc(Cl)c2)CC1 | . | 54% | . | .
N=C(N)SCc1nc2ccccc2c(=O)n1-c1ccccc1 | 8.4µM*! | 0% | -12% | ?
Cc1ccccc1-n1ncc2c1CC(C)(C)CC2NC(=O)c1cn[nH]c1C (stereo unspecified) | 30µM* | 15% | -2% | ?
CCc1nnc(NC(=O)c2nc(SCc3ccccc3F)ncc2Cl)s1 | . | -15% | -15% | 4%
Cc1ccc(S(=O)(=O)N2C(=O)C(c3ccccc3)SC2=Nc2ccccc2)cc1 (stereo unspecified) | 9.5µM* | ? | -4% | ?
C[C@@H](NC(=O)[C@@H]1Cc2ccccc2CN1C(=O)OC(C)(C)C)C(=O)NC1CCCC1 | 30µM* | -3% | 1% | ?
COC(=O)c1c(NC(=O)CN2CCC3(O)CCCCC3C2c2ccc(OC)cc2OC)sc(C)c1C (stereo unspecified) | 21µM* | ? | 24% | -17%
CCn1nnnc1SCC(=O)Nc1cccc(NC(C)=O)c1 | -8% | ? | -1% | -6%
Cc1sc(N2CCCC2)nc1-c1ccc(NS(C)(=O)=O)cc1 | . | 35µM* | . | .
CCCCOC(=O)C(C)Sc1n[nH]c(=O)[nH]c1=O (stereo unspecified) | 27µM* | 1% | -6% | -18%
Cc1ccc(S(=O)(=O)N2CCC3(CC2)N=C(c2cccs2)C(=O)N3)cc1 | . | -3% | . | .
O=C(NNC(=O)c1cc(-c2ccco2)nc2ccccc12)c1ccccc1 | -8% | ? | -22% | -3%
CCN(Cc1ccccc1)C(=O)CSc1nc(C)cc(C)c1C#N | 21µM* | -12% | -2% | ?
Cc1ccc(C)c(S(=O)(=O)Nc2cc(SCC(=O)O)c(O)c3ccccc23)c1 | 1.5µM* | . | 65% | 22µM*
COc1cccc(CNCC2(COc3ccccc3)C[C@@H](O)[C@@H](O)C2)c1 (stereo partly specified) | . | -7%[176 µM] | . | .
Cc1cc(C(=O)NC2CCN(Cc3ccccc3)CC2)c2ccccc2n1 | . | 21% | . | .
COC(=O)c1c(C(=O)OC)c(-c2ccc(C)cc2)n2c1CS(=O)(=O)C2 | -6% | 0% | 0% | -3%
CC1=C[C@@H](CNCc2ccccc2O)[C@H](C(C)C)C[C@H]1Cc1nc2c(C)cccc2[nH]1 | . | 63µM* | . | .
O=C1/C(=C/C=C/c2ccco2)SC(=S)N1NS(=O)(=O)c1ccccc1 | 11µM* | ? | 20µM* | -19%
CC(C(=O)NN)n1nnc(N2CCOCC2)n1 (stereo unspecified) | -2% | ? | 1% | -7%
SMILES | PLK1 PBD block | 12-LOX inh | GCN5L2 inh | VDR inhibitor
O=C1c2ccccc2C(=O)C12OC2c1cccc2ccccc12 (stereo unspecified) | ? | ? | -8% | 13µM*
O=c1[nH]c(=S)[nH]cc1Oc1ccc(Cl)cc1 | -15% | ? | . | -10%
CS(=O)(=O)c1cccc(C(=O)N2CCN(C(=O)c3ccccc3)CC2)c1 | . | 23% | . | .
Cc1cc(/C=N/NC(N)=S)c(C)n1-c1ccc(Cl)cc1 | 30µM* | ? | -3% | -28%
CC(C)(C)NC(=S)Nc1ccc(Br)cc1 | 0% | -8% | ? | 22%
Cc1ccc(C)c(NC(=O)Cn2c(-c3cccc(Cl)c3)nc(C)c(CCO)c2=O)c1 | . | -5% | . | .
CCOC(=O)c1ccc(N2N=C(C)/C(=C/C=C/c3ccco3)C2=O)cc1 | -7% | -15% | -13% | -15%
O=C(CSc1nnc2c(Cl)cc(C(F)(F)F)cn12)c1ccc(Br)cc1 | . | 0% | . | .
CCCCCCSc1ccc(-c2nc3cnccn3c2NC2CCCCC2)cc1 | 4% | ? | . | .
O=C(/C=C/c1ccco1)OCc1nnc(-c2ccc(Cl)cc2)o1 | -12% | 45µM* | ? | -10%
COC(=O)C(CC(=O)O)NCc1ccco1 (stereo unspecified) | 12µM* | -6% | -2% | -13%
N#Cc1sc(=O)[nH]c1Cl | ? | ? | . | 79µM*
CC1CCCCC1NC(=O)CS(=O)Cc1coc(-c2ccc(F)cc2)n1 (stereo unspecified) | . | 70% | . | .
O=C(CSc1nncn1-c1ccccc1)Nc1cccc(S(=O)(=O)N2CCCC2)c1 | . | 3% | . | .
Cc1ccc(CNC(=S)NCCN(C)C)cc1 | . | -10% | . | .
COc1ccc2c(c1OC)C(CC(C)=O)N1CCc3cc4c(cc3C1C2=O)OCO4 (stereo unspecified) | . | -17% | . | .
Cc1nn(C)cc1/C=N/NC(=S)Nc1ccccc1 | 12µM* | ? | -6% | 89µM*
CCC(C)(C)C1CCC(NC(=S)Nc2cccc(Cl)c2Cl)CC1 (stereo unspecified) | . | 0% | . | .
CC(NC(=O)NCCNc1ncccn1)c1ccccn1 (stereo unspecified) | . | -11% | . | .
COCC(=O)N1CCN(Cc2nc(C(C)(C)C)no2)CC1 | . | -5% | . | .
CN(C)CC(CCC(CN(C)C)C(=O)c1ccccc1)C(=O)c1ccccc1 (stereo unspecified) | 13µM* | . | -10% | 45µM*
CCNS(=O)(=O)c1ccc(NC(=S)NCC2CCCO2)cc1 (stereo unspecified) | 24µM* | -4% | 16% | ?
Cn1nc([N+](=O)[O-])nc1Oc1ccccc1F | 24µM* | 16% | -7% | -25%
CCN(CC(=O)Nc1ccc(OC)cc1)C(=O)c1ccc([N+](=O)[O-])cc1 | 6.7µM* | -14% | -4% | ?
COc1cc(C)c(C(=O)Oc2cc(C)c(C(=O)O)c(O)c2C)c(OC)c1C | 38µM* | ? | ? | ?
SMILES | PLK1 PBD block | 12-LOX inh | GCN5L2 inh | VDR inhibitor
COc1cccc(-c2nccc3c(=O)cc(N4CCOCC4)oc23)c1 | . | 45µM* | . | .
CCOc1cccc(CNn2cnnc2)c1OCc1ccccc1Cl | -15% | -7% | -1% | -10%
Cc1ccc(/C=C2/C(=O)N(c3ccccc3)C(=S)N2C)o1 | -28% | ? | -7% | 79µM*
CCOC(=O)c1cccc(NC(=O)N2CC[C@@H](CC(=O)NCCOC)[C@@H](CC)C2)c1 | . | -36%[176 µM] | . | .
Cc1ccc(-c2cc(C(=O)N3CCOC(C)C3)n[nH]2)s1 (stereo unspecified) | . | 25% | . | .
COc1ccc(CCNC(=O)C(C)C)cc1 | . | -36% | . | .
O=C(CSc1nnc(COc2ccc(Cl)cc2)o1)N1CCN(c2ccccc2)CC1 | 30µM* | 498% | -6% | ?
CCNC(=O)c1cc(-c2ccccn2)nc2ccccc12 | . | -4% | . | .
CCCOc1ccc(/C(O)=C2\C(=O)C(=O)NC2c2ccc(Cl)cc2)cc1 (stereo unspecified) | . | -62% | . | .
